High-throughput results as filed in PubChem BioAssay.
ERK EGF inh – inhibitors of EGF-stimulated ERK signaling pathway; HEK293-V1b, EGF-stimulated phospho-ERK AlphaScreen; Potency, µM (highest dose often 11.5 µM), for the others: top-dose activity change, negative = inhibition, usual class: inhibitors; 130,000 compounds, 0.41% hits;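 also: potency is read from the fitted curve at half-maximal effect; plate controls were stimulated vehicle wells for no effect and unstimulated vehicle basal for full effect; nearly all actives have a fitted effect of over 55% in size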
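After overnight plating in 1% FBS, HEK293-V1b cells received test compound for half an hour, then a 5 min pulse of EGF (25 nM); ERK phosphorylation in lysates was read by bead-based AlphaScreen.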
pERK EGF inh – confirmation of ERK pathway inhibitors under EGF stimulation. shares compounds with ERK EGF inh. HEK293 EGF-stimulated ERK phosphorylation, AlphaScreen. Potency, µM (titrated, usually from 57.5 µM), without a hit: at the top dose activity change, negative = inhibition, actives largely listed as inhibitors. 60 compounds, 60% hits. AID 1725
c-Raf inh – ERK pathway inhibitors follow-up: human c-Raf kinase inhibition | shares compounds with ERK EGF inh | c-Raf kinase inhibition, homogeneous biochemical assay | activity change, negative = inhibition, % at 76.9 µM | 70 tested, under 10 active | AID 1728
MEK1 kinase inh – MEK1 (human) kinase inhibition; shares compounds with ERK EGF inh; homogeneous MEK kinase activity assay, ERK pathway; Potency, µM (highest dose often 76.9 µM), without a hit: at the highest dose activity change, negative = inhibition, most hits filed as inhibitors; 70 tested, under 10 active; AID 1732
Target sequence (Q02750 whole entry, looked up): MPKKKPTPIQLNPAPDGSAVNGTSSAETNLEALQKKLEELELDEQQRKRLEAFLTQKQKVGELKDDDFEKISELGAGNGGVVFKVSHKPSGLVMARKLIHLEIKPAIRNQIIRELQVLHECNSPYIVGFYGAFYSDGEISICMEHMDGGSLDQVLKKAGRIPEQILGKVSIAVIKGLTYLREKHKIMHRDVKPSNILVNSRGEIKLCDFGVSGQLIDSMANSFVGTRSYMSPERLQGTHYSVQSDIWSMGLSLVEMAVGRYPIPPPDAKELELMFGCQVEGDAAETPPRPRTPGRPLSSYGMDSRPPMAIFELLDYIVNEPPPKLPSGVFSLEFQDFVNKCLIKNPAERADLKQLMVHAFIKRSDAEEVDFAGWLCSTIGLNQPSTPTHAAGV
* marks the source's active call; other numbers are inactive results; ? = inconclusive. Shown is part of a subset that was picked to be rich in hits. Calls follow the shape of the dose curve; as a rule, active = well fitted curve in the direction sought with a large enough effect; inconclusive = small, poorly fitted or top-dose-only effect, or another doubt; inactive = no such curve, though single readings can be large; an effect the other way counts as inactive or inconclusive.

SMILES | ERK EGF inh | others
c1ccc(-c2nc(-c3cccc4ccccc34)c(NC3CCCCC3)o2)cc1 | -1%
COc1ccc(/C(O)=C2/C(=O)C(=O)N(c3ncccn3)C2c2ccc(OC)cc2)cc1 (stereo not drawn) | -3%
CN(C)CCOC(c1ccc(Cl)cc1)c1ccccn1 (stereo not drawn) | 18%
COC(=O)C1(C(=O)OC)CC2=CCC3C(=O)N(c4ccccc4)C(=O)C3C2Cc2ccccc2[C@@H]1C[N+](=O)[O-] (stereo partly drawn) | -12%
C/C(=N\Nc1nnc(-c2ccccc2)c(-c2ccccc2)n1)c1cccc([N+](=O)[O-])c1 | ? | pERK EGF inh=-14%;c-Raf inh=-3;MEK1 kinase inh=-5%
CCN(CC)CCCC(C)n1c(-c2ccccc2)nc2c(N3CCOCC3)nc(C)nc21 (stereo not drawn) | -4%
COc1ccc(C(=O)c2ccc(Cl)c([N+](=O)[O-])c2)cc1 | 8.9µM* | pERK EGF inh=16µM*;c-Raf inh=?;MEK1 kinase inh=-8%
